About 79,000 compounds went through this panel and 15% of them were active in at least one assay; those are over-represented in the sample as a whole. Active and inactive are the calls of the source. Cut-off read from the data, not from the text of the source: active = growth inhibition above about 70%; inactive = the rest.
Tests used:
[1] = NCI Yeast Anticancer Drug Screen. Data for the rad52 strain (AID 147);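 note: 0% = growth of vehicle-treated control cultures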; conditions: S. cerevisiae rad52 mutant growth inhibition, stronger effect = higher value
Summary of the method: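 Genetically altered yeast (DNA damage repair defect) treated with compound; inhibition calculated relative to vehicle.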

[2] = NCI Yeast Anticancer Drug Screen. Data for the wt1 strain (AID 149);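 note: 0% = growth of vehicle-treated wt1 cultures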; conditions: S. cerevisiae wt1 strain (SPY 50644) growth inhibition, stronger effect = higher value
Summary of the method: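 Readout: yeast growth inhibition, normalised to vehicle controls, in the wt1 strain exposed to test compounds.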

[3] = NCI Yeast Anticancer Drug Screen. Data for the rad50EPP+ strain (AID 151);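 note: 0% = growth of vehicle-treated control cultures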; conditions: S. cerevisiae rad50 mutant strain, stronger effect = higher value
Summary of the method: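 Strain rad50EPP+; compound exposure; % growth inhibition vs vehicle.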

[4] = NCI Yeast Anticancer Drug Screen. Data for the mgt1 strain (AID 153); conditions: S. cerevisiae mgt1 mutant growth inhibition, stronger effect = higher value
Summary of the method: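 Read-out: yeast growth inhibition vs vehicle control. Strain mgt1, drawn from a panel altered in DNA damage repair or cell cycle control.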

[5] = NCI Yeast Anticancer Drug Screen. Data for the rad50 strain (AID 155);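 note: 0% = growth of vehicle-only cultures of the same strain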; conditions: S. cerevisiae rad50 strain growth inhibition, stronger effect = higher value
Summary of the method: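 Compounds were tested on a yeast strain with an engineered DNA damage repair alteration; the reported value is growth inhibition normalised to vehicle treatment.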

[6] = NCI Yeast Anticancer Drug Screen. Data for the mec2-1 strain (AID 157); conditions: S. cerevisiae mec2-1 strain, stronger effect = higher value
Summary of the method: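 Cells of the genetically defined mec2-1 yeast strain are incubated with test compound. Inhibition of growth is calculated against vehicle-treated controls.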

[7] = NCI Yeast Anticancer Drug Screen. Data for the rad14 strain (AID 159);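 note: 0% = growth of vehicle-treated control cultures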; conditions: S. cerevisiae rad14 strain growth inhibition, stronger effect = higher value
Summary of the method: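 Compound-treated yeast with a defined DNA-repair lesion; growth inhibition normalised to vehicle-treated cultures.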

[8] = NCI Yeast Anticancer Drug Screen. Data for the sgs1 mgt1 strain (AID 161);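 note: 0% = growth of cultures given vehicle only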; conditions: S. cerevisiae sgs1 mgt1 strain, stronger effect = higher value
Summary of the method: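 Mutant yeast exposed to compound; growth scored against vehicle-only wells.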

[9] = NCI Yeast Anticancer Drug Screen. Data for the CLN2oe strain (AID 163);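 note: 0% = growth of vehicle-only control cultures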; conditions: S. cerevisiae CLN2oe strain, stronger effect = higher value
Summary of the method: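 Strain altered in cell-cycle control, incubated with compound; growth compared to solvent-treated controls.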

[10] = NCI Yeast Anticancer Drug Screen. Data for the cln2 rad14 strain (AID 165);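 note: 0% = growth equal to vehicle treated cultures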; conditions: S. cerevisiae cln2 rad14 strain, stronger effect = higher value
Summary of the method: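 The screen exposed genetically defined yeast (cln2 rad14) to test compounds and scored growth inhibition relative to vehicle-treated controls.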

[11] = NCI Yeast Anticancer Drug Screen. Data for the bub3 strain (AID 167); conditions: S. cerevisiae bub3 mutant strain, stronger effect = higher value
Summary of the method: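 Growth of a checkpoint-deficient yeast mutant is measured after compound exposure. Values represent inhibition relative to vehicle.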

[12] = NCI Yeast Anticancer Drug Screen. Data for the wt2 strain (AID 169);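 note: 0% = growth of vehicle-treated yeast cultures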; conditions: S. cerevisiae wt2 strain growth inhibition, stronger effect = higher value
Summary of the method: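 Steps: yeast strain treated with compound; growth recorded; inhibition calculated relative to cultures given vehicle alone.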

[13] = NCI Yeast Anticancer Drug Screen. Data for the mlh1 strain (AID 171);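 note: 0% = growth of vehicle-treated control cultures of the same strain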; conditions: S. cerevisiae mlh1 strain growth inhibition, stronger effect = higher value
Summary of the method: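 Yeast screen: mutant strain plus compound, growth scored against vehicle control wells.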

[14] = NCI Yeast Anticancer Drug Screen. Data for the sgs1 strain (AID 173);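 note: 0% = growth of vehicle-only control cultures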; conditions: S. cerevisiae sgs1 mutant, stronger effect = higher value
Summary of the method: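 Inhibition of yeast growth served as the measure. The mutant strain was treated with each compound, and growth was normalised to cultures receiving vehicle alone.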

[15] = NCI Yeast Anticancer Drug Screen. Data for the mlh1 rad18 strain (AID 175); conditions: S. cerevisiae mlh1 rad18 strain growth inhibition, stronger effect = higher value
Summary of the method: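 Compound-treated yeast growth, normalised to vehicle controls. Strain bears defined DNA repair mutations.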

[16] = NCI Yeast Anticancer Drug Screen. Data for the rad18 strain (AID 177); conditions: S. cerevisiae rad18 mutant growth inhibition, stronger effect = higher value
Summary of the method: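 Inhibition values reflect reduced yeast growth compared with vehicle-treated controls, using a strain engineered with a DNA damage repair defect.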

[17] = at 5.0 µM (retest, dose inferred, filed as 0.5)
[18] = at 50.0 µM (retest, dose inferred, filed as 5.0)

Measured: growth inhibition

OC1(c2ccccc2)CSC2=Nc3ccccc3C3CCN1N23 (stereo unspecified)
inactive: [1]; at 1.2 µM -41% | [1]; at 3.7 µM -50% | [1]; at 11.0 µM -45% | [1]; at 33.0 µM -29% | [2]; at 1.2 µM -82% | [2]; at 3.7 µM -83% | [2]; at 11.0 µM -89% | [2]; at 33.0 µM -33% | [3]; at 1.2 µM -29% | [3]; at 3.7 µM -40% | [3]; at 11.0 µM -47% | [3]; at 33.0 µM -22% | [3]; at 100.0 µM 66% | [4]; at 1.2 µM -45% | [4]; at 3.7 µM -43% | [4]; at 11.0 µM -38% | [4]; at 33.0 µM 57% | [5]; at 1.2 µM -66% | [5]; at 3.7 µM -75% | [5]; [17] 24% | [5]; at 11.0 µM -61% | [5]; at 33.0 µM -20% | [5]; [18] 47% | [5]; at 50.0 µM 51.5% | [6]; at 1.2 µM -86% | [6]; at 3.7 µM -71% | [6]; [17] 12% | [6]; at 11.0 µM -91% | [6]; at 33.0 µM -21% | [6]; [18] 40% | [6]; at 50.0 µM 43.7% | [7]; at 1.2 µM -51% | [7]; at 3.7 µM -32% | [7]; at 11.0 µM -36% | [7]; at 33.0 µM 13% | [8]; [17] 27% | [8]; [18] 51% | [9]; at 1.2 µM -23% | [9]; at 3.7 µM -16% | [9]; at 11.0 µM -46% | [9]; at 33.0 µM 2% | [10]; [17] 25% | [10]; [18] 40% | [10]; at 50.0 µM 16.4% | [11]; at 1.2 µM -56% | [11]; at 3.7 µM -54% | [11]; [17] 19% | [11]; at 11.0 µM -43% | [11]; at 33.0 µM 58% | [11]; [18] 11% | [12]; at 1.2 µM -47% | [12]; at 3.7 µM -39% | [12]; at 11.0 µM -34% | [12]; at 33.0 µM -1% | [13]; at 1.2 µM -81% | [13]; at 3.7 µM -100% | [13]; at 11.0 µM -63% | [13]; at 33.0 µM 58% | [14]; at 1.2 µM -23% | [14]; at 3.7 µM -55% | [14]; at 11.0 µM -42% | [14]; at 33.0 µM 18% | [15]; [17] 23% | [16]; at 1.2 µM -65% | [16]; at 3.7 µM -55% | [16]; at 11.0 µM -70% | [16]; at 33.0 µM -21%
active: [1]; at 100.0 µM 91% | [2]; at 100.0 µM 95% | [4]; at 100.0 µM 94% | [5]; at 100.0 µM 92% | [6]; at 100.0 µM 93% | [7]; at 100.0 µM 94% | [8]; at 50.0 µM 80.2% | [9]; at 100.0 µM 93% | [11]; at 50.0 µM 73.7% | [11]; at 100.0 µM 91% | [12]; at 100.0 µM 94% | [13]; at 100.0 µM 93% | [14]; at 100.0 µM 94% | [15]; [18] 78% | [15]; at 50.0 µM 80.7% | [16]; at 100.0 µM 92%

O=C1C(Nc2ccccc2)=C(Oc2ccccc2)C(=O)c2ccccc21
active: [11]; at 50.0 µM 82.5% | [11]; at 100.0 µM 70%
inactive: [1]; at 1.2 µM -3% | [1]; at 3.7 µM -6% | [1]; at 11.0 µM 1% | [1]; at 33.0 µM 23% | [1]; at 100.0 µM 32% | [2]; at 1.2 µM 3% | [2]; at 3.7 µM -10% | [2]; at 11.0 µM 7% | [2]; at 33.0 µM -4% | [2]; at 100.0 µM 14% | [3]; at 1.2 µM 5% | [3]; at 3.7 µM 20% | [3]; at 11.0 µM 28% | [3]; at 33.0 µM 58% | [3]; at 100.0 µM 60% | [4]; at 1.2 µM 5% | [4]; at 3.7 µM -2% | [4]; at 11.0 µM 2% | [4]; at 33.0 µM 1% | [4]; at 100.0 µM -1% | [5]; at 1.2 µM -6% | [5]; at 3.7 µM -11% | [5]; [17] -1% | [5]; at 11.0 µM -5% | [5]; at 33.0 µM 27% | [5]; [18] 26% | [5]; at 50.0 µM 23.7% | [5]; at 100.0 µM 38% | [6]; at 1.2 µM 2% | [6]; at 3.7 µM 1% | [6]; [17] 3% | [6]; at 11.0 µM 6% | [6]; at 33.0 µM 3% | [6]; [18] 20% | [6]; at 50.0 µM 24.4% | [6]; at 100.0 µM 2% | [7]; at 1.2 µM 13% | [7]; at 3.7 µM 0% | [7]; at 11.0 µM 4% | [7]; at 33.0 µM 9% | [7]; at 100.0 µM -15% | [8]; [17] -2% | [8]; [18] 17% | [8]; at 50.0 µM 16.4% | [9]; at 1.2 µM -6% | [9]; at 3.7 µM -2% | [9]; at 11.0 µM 1% | [9]; at 33.0 µM -1% | [9]; at 100.0 µM -4% | [10]; [17] -7% | [10]; [18] 1% | [10]; at 50.0 µM 5.25% | [11]; at 1.2 µM 3% | [11]; at 3.7 µM 9% | [11]; [17] 16% | [11]; at 11.0 µM 23% | [11]; at 33.0 µM 55% | [11]; [18] 59% | [12]; at 1.2 µM -10% | [12]; at 3.7 µM 0% | [12]; at 11.0 µM 11% | [12]; at 33.0 µM 35% | [12]; at 100.0 µM 29% | [13]; at 1.2 µM -5% | [13]; at 3.7 µM 0% | [13]; at 11.0 µM 1% | [13]; at 33.0 µM 0% | [13]; at 100.0 µM 0% | [14]; at 1.2 µM -7% | [14]; at 3.7 µM -2% | [14]; at 11.0 µM 3% | [14]; at 33.0 µM 15% | [14]; at 100.0 µM 16% | [15]; [17] -3% | [15]; [18] 30% | [15]; at 50.0 µM 58.8% | [16]; at 1.2 µM -4% | [16]; at 3.7 µM 4% | [16]; at 11.0 µM 4% | [16]; at 33.0 µM 14% | [16]; at 100.0 µM 1%

From PubChem BioAssay (NCI)
